“And” between values parts separate entries of the source, which are not always exact repeats. Equal values may be shown once.

In this experiment the target is Bromodomain-containing protein 4 (Homo sapiens) (UniProt O60885). Conditions: Compound concentration 20.0 uM, Protein concentration 2.0 uM, Result type QC Liability.
On to `NC(=O)OC[C@H](NC(=O)Cn1nc(-c2ccc(Cl)cc2)n(C[C@H](O)C(F)(F)F)c1=O)c1cccc(C(F)(F)F)c1`, for which the ΔTm (commonly the shift of the melting midpoint relative to a reference) worked out at 0.39 °C.

Take `Cc1cc(NC(=O)c2cccc(NC(=O)/C=C/CN(C)C)c2)ccc1Nc1nccc(-c2cccnc2)n1`: the ΔTm was -1.31 °C.

For the molecule `CN(C)CCC[C@@]1(c2ccc(F)cc2)OCc2cc(C#N)ccc21`, the ΔTm was -1.59 °C.

For the molecule `CCCCC[C@H](O)/C=C/[C@H]1[C@H](O)CC(=O)[C@@H]1CCCCCCC(=O)O`, the ΔTm is -1.54 °C.

As to `O=C(O)Cc1ccc(CCNS(=O)(=O)c2ccc(Cl)cc2)cc1`, the thermal shift (ΔTm) was -1.74 °C. Then `CCOC(=O)CS(=O)(=O)c1ccc([C@@H](CO)NC(=O)c2cc3c(Cl)c(Cl)c(C)cc3n2C)cc1`, with -3.35 °C; and `CCN(C)S(=O)(=O)Nc1cccc(-c2ccc3c(NC(=O)C4CC4)n[nH]c3c2)c1`, with 0.55 °C; and `CN(C1CCc2c(c3ccccc3n2CC(=O)O)C1)S(=O)(=O)c1ccc(F)cc1` (centres undefined), with -1.34 °C.

On to `C=CC1C[C@]1(NC(=O)[C@@H]1C[C@@H](Oc2cc(-c3csc(NC(=O)C(C)C)n3)nc3c(Br)c(OC)ccc23)CN1C(=O)[C@@H](NC(=O)OC1CCCC1)C(C)(C)C)C(=O)O` (some centres undefined), for which the ΔTm is 1.06 °C. In the case of `Cn1cc(-c2ccc(-c3cncc(Cl)c3N3CCC4(CCNC4=O)CC3)cc2)cn1` it was 0.07 °C.

`O=C1COc2cc(C(=O)N(Cc3ccc(C(=O)Nc4ccncn4)cc3)C3CC3)ccc2N1`: the ΔTm is 0.06 °C.

Regarding `O=C(Nc1ccc(N2CCC(C(=O)N3CCOCC3)CC2)cc1)c1cnc(Oc2ccccc2)nc1`, the ΔTm is -0.8 °C.

`COc1cc2nc(-c3cc(F)ccc3O)nc(N[C@@H]3CNC[C@H]3C(C)(C)O)c2cc1OC`: the ΔTm is 1.15 °C. Then `CC(=O)Nc1ncc(CN2CCC[C@H](Cc3cc(C)nc(C)c3)C2)s1`, with 0.62 °C; and `NC(=O)c1ccc(-c2nc(-c3ccc4c(c3)OCCO4)c(-c3ccccn3)[nH]2)cc1`, with -0.56 °C. Take `Cc1cc(=O)oc2cc(NC(=O)[C@H](Cc3ccc(I)cc3)NC(=O)[C@H]3N[C@@H]4CC[C@H]3C4)ccc12`: the ΔTm is -0.26 °C.

In the case of `CC(=O)Nc1c(F)cc(C(=O)N[C@H]2CC[C@H](O)CC2)cc1O[C@@H](C)c1ccccc1`, the ΔTm is -1.18 °C. In the case of `c1ccc2c(-c3coc4cc(-c5ccc(N6CCNCC6)cc5)cnc34)ccnc2c1` it was -1.89 °C. In the case of `CC(C)(C)C(=O)NCc1ccc(Cl)c(C(=O)Nc2ncc[nH]2)c1` it was -0.82 °C; in that of `Cc1cc(CN)cc(C)c1-c1ncn(C)c1-c1cncn1C`, -1.42 °C; in that of `CC(C)N(C(=O)C1CCOCC1)c1cc(F)c(Oc2ncc(Cn3nccn3)cc2C(F)(F)F)cc1C(=O)O`, -3.14 °C. In the case of `CCn1ccc(Nc2ncc3c(n2)-c2c(nn(C)c2-c2ccc(-c4cnn(C)c4)cc2Cl)CC3)n1` it was -1.73 °C.

As to `C=CC(=O)Nc1cccc(C(=O)Nc2ccc(Nc3cc(-c4c(-c5ccc(F)cc5)nc(SC)n4C)ccn3)cc2)c1`, the ΔTm was -0.7 °C. As for `CCCc1c(OCCCOc2ccc(OCC(=O)O)cc2)ccc(C(C)=O)c1O`, the ΔTm is -2.92 °C. As for `N#CN1CC[C@H](C(=O)Nc2nc3c(s2)CN(C(=O)CN=[N+]=[N-])CC3)C1`, the ΔTm was -0.19 °C. Then `OC(c1ccc(-c2ccc(CN3CCN(Cc4ccncc4)CC3)cc2)c(F)c1)(C(F)(F)F)C(F)(F)F`, with -1.34 °C. Then `COc1cc(-c2cncc(-c3cnn(C4CCNCC4)c3)c2)cc(OC)c1OC`, with 0.84 °C; and `Cc1cc(OCCC(C)(C)O)cc(C)c1-c1ccc(F)c2c1CC[C@H]2Oc1ccc2c(c1)OC[C@H]2CC(=O)O`, with -2.75 °C; and `CCCNc1ccc2ncc(-c3ccncc3)n2n1`, with -0.06 °C. Then `O=C1CCCN1CCNc1nc(Nc2ccc(Cl)c(Cl)c2)ncc1C(F)(F)F`, with -2.43 °C; and `Cc1sc(C(=O)c2cncnc2N[C@@H]2C[C@H](COS(N)(=O)=O)[C@@H](O)C2)cc1[C@@H]1NCCc2ccc(Cl)cc21`, with -4.45 °C; and `COc1ccccc1-c1cc(Nc2cccc(CS(N)(=O)=O)c2)ncn1`, with -0.36 °C. For `CC(=O)c1ccc2c(c1)/C(=C(/Nc1cccc(C#N)c1)c1ccc3c(c1)OCCO3)C(=O)N2`, the ΔTm is -1.21 °C. Then `Cc1c(NC(=O)c2ccc(C(C)(C)C)cc2)cccc1-c1cn(C)c(=O)c(Nc2ccc(C(=O)N3CCOCC3)cc2)n1`, with -9.46 °C; and `CC(F)(F)CN1C(=O)c2[nH]nc(-c3cccc4[nH]c(=O)oc34)c2C1c1ccc(Oc2cc(C(F)(F)F)cc(C(F)(F)F)c2)cc1` (centres undefined), with -1.07 °C. Then `CC(C)(O)c1cn(-c2ccc(-c3cccc(S(C)(=O)=O)c3)cc2)c(C(C)(C)c2ccccc2Cl)n1`, with -4.36 °C. In the case of `CCc1nc(-c2cccc(C)c2)c(-c2ccnc(NC(=O)c3ccccc3)c2)s1` it was -1.99 °C; in that of `CCS(=O)(=O)c1cc2cc(C[C@@](O)(CC(C)(C)c3ccc(F)cc3C(N)=O)C(F)(F)F)[nH]c2cn1`, 0.67 °C and -0.3 °C. Take `Cn1cc(-c2cnc3ccc4ccc(CS(=O)(=O)NCc5ccccn5)cc4c(=O)c3c2)cn1`: the ΔTm was -1.72 °C.

Values taken from ChEMBL document CHEMBL5308504, “Tm Shift (DSF) assay results for EUbOPEN Chemogenomics Library” (2023).
